Reference: PubChem BioAssay AID588675 (Johns Hopkins Ion Channel Center, 2011)
Out of some 310,000 compounds screened, about 1,900 (0.61%) were called active.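 The calls were made as follows: active = plate-corrected calcium response at least 3 library SD above typical, normal starting fluorescence, not activating the receptor alone; inactive = the rest.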 The full list was thinned out, with actives kept by preference.

The compounds below were run against Mas-related G-protein coupled receptor member X1 (Homo sapiens) (UniProt Q96LB2) (assay: allosteric enhancers of human MrgX1 signaling – HEK293 cells, Fluo-4 calcium flux, primary screen (AID 588675;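 also: compound read alongside a low EC10 to EC30 dose of BAM8-22 agonist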;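 as to B-score: peak minus trough fluorescence over baseline measured at the second addition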)). Conditions: MrgX1-HEK293, Fluo-4 calcium flux, FDSS, at 10 µM; active compounds read high.
Chain of Mas-related G-protein coupled receptor member X1 (Homo sapiens) (Q96LB2 whole entry, looked up): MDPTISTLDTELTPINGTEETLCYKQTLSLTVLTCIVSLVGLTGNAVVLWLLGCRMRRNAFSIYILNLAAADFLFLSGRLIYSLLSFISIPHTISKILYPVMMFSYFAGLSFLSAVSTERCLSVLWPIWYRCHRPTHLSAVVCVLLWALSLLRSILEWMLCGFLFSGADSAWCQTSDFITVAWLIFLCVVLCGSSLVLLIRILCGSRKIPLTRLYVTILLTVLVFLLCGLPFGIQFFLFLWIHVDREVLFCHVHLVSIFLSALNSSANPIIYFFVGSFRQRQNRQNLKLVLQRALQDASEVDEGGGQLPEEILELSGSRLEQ

Structure (SMILES)	B-score
c1ccc(CC2CCCCN2)cc1 (stereo not given)	inactive
CC1CCCCN1Cc1cccnc1 (stereo not given)	inactive
O=Cc1cn(Cc2ccc(F)cc2Cl)c2ccccc12	inactive
CCOc1cccc(=NC2CCCCC2)c2c(C)[nH]c(C)c12	inactive
CN(C)C(=O)Oc1ccc2c(c1)O/C(=C\c1ccccc1)C2=O	inactive
CN1CCc2cc3c(cc2[C@H]1[C@@H]1OC(=O)c2c1ccc1c2OCO1)OCO3	inactive
CC[C@H]1CC2CN3CCc4c([nH]c5ccccc45)C(C(=O)OC)(C2)C13 (stereo not given in full)	13 (active)
CN(C)C(=O)Oc1ccc(OCc2cccc[n+]2C)cc1	inactive
COc1ccc(S(=O)(=O)NCc2ccc(C(=O)N3CCC4(CC3)OCCO4)cc2)cc1	inactive
C=CCN1C(=O)C2(C(C(=O)OCC)=C(N)Oc3c2c(=O)oc2ccccc32)c2ccccc21 (stereo not given)	27.7 (active)
O=C(COC(=O)c1ccccc1)Nc1ccc(Cl)cc1C(=O)c1ccccc1	inactive
Cc1nc2ccccn2c1P(=S)(N1CCCCC1)N1CCCCC1	13.5 (active)
CCOC(=O)CC1=C(C(=O)OCC)C2(C(=O)N1)C(C(=O)OC)=C(N)Oc1ccccc12 (stereo not given)	inactive
COC(=O)CN1C(=O)C2(C(C(=O)OC)=C(N)Oc3ccccc32)C2=C1CC(C)(C)CC2=O (stereo not given)	inactive
Cc1ccc(-c2nn(CCC#N)cc2C(=O)O)cc1C	inactive
